40 compounds from PubChem BioAssay (NCATS) can be followed below.

Structures are written as SMILES. “And” between values parts separate entries of the source, which are not always exact repeats. Identical values can stand only once. A number with no mark means an inactive call. Inconclusive results are not listed. For some of these results: Potency and affinity values are given separately. The source made the active and inactive calls. Unless noted, how the calls were made is not given here.

Test [1] in a line: qHTS assay for small molecule agonists of the antioxidant response element (ARE) signaling pathway measured by Nrf2-dependant transcriptional activity (AID 720636; active means well fitted curve in the direction sought with a large enough effect in the repeat runs; an effect the other way counts as inactive or inconclusive; further: potency means the concentration at half of the fitted maximal effect). The note with it: ARE-luc HepG2, Nrf2 luciferase reporter, 16 h; series mostly up to 92.4 µM. The method in brief:
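Cells: ARE-luc HepG2 with Nrf2-responsive luciferase. Medium contained 1% dialyzed FBS. Compound exposure lasted 16 hr at 37 C and 5% CO2, followed by ONE-Glo luciferase detection.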
(Quantitative high-throughput screening tests each substance at several concentrations.)

The nature of test [2]: qHTS assay for small molecule agonists of the antioxidant response element (ARE) signaling pathway measured by Nrf2-dependant transcriptional activity - cell viability counter screen (AID 720653; active means well fitted curve in the direction sought with a large enough effect in the repeat runs; an effect the other way counts as inactive or inconclusive; further: potency means the concentration at half of the fitted maximal effect; on max response: on the % scale 0 is the no-effect control and ±100 the full control effect). The following applies: ARE-bla HepG2 viability, CellTiter-Glo ATP luminescence, 16 h; max response: hits give low values. Summed up:
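ARE-bla HepG2 cells treated with compounds for 16 h at 37C; this counter screen measures viability as intracellular ATP by CellTiter-Glo luminescence after 30 min at room temperature.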

Test [3] in a line: qHTS Assay for Identifying Gametocytocidal Compounds (AID 743244; active means well fitted curve in the direction sought with a large enough effect; an effect the other way counts as inactive or inconclusive; further: potency means the concentration at half of the fitted maximal effect;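 on max response: on the % scale 0 is the no-effect control and ±100 the full control effect; actives lower the fluorescent signal which means gametocytes are killed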). The following applies: P. falciparum 3D7 stage III-V gametocytes, alamarBlue, 72 h; max response: hits give low values. Summed up:
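Late gametocytes (III–V), P. falciparum 3D7; 72 h drug, then 24 h alamarBlue; resazurin reduction read by fluorescence.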

The nature of test [4]: qHTS assay for cell viability of HEK293 cells (AID 743288; active means well fitted curve in the direction sought with a large enough effect; an effect the other way counts as inactive or inconclusive; further: nearly all actives have a fitted effect of over 50% in size; further: potency means the concentration at half of the fitted maximal effect; on max response: on the % scale 0 is the no-effect control and ±100 the full control effect). The following applies: ATP luminescence (CellTiter-Glo), 18 h; max response: hits give low values. Summed up:
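HEK293, 18 h, 37 C, ATP luminescence. Cells at 2,000/well were allowed at least 5 h to settle before dosing; CellTiter-Glo developed 30 min at RT.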

The nature of test [5]: qHTS assay for cell viability of the p53RE-bla HCT-116 cell line (AID 743292; active means well fitted curve in the direction sought with a large enough effect; an effect the other way counts as inactive or inconclusive; further: nearly all actives have a fitted effect of over 55% in size; further: potency means the concentration at half of the fitted maximal effect). The following applies: p53RE-bla HCT-116 viability, ATP luminescence, 16 h; series mostly up to 95 µM. The method in brief: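 HCT-116 p53RE-bla cells seeded 4,000/well; 5 h at 37 C; compound (DMSO) added; 16 h at 37 C; CellTiter-Glo added, 30 min RT; luminescence read.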
For test [6] the following is noted: Ebola virus entry assay, ratio channel.
The conditions of test [7]: Ebola virus entry assay, green channel fluorescence.
Test [8] is described as follows: qHTS assay for small molecule antagonists of the retinoid-related orphan receptor gamma (ROR-gamma) signaling pathway - cell viability counter screen (AID 720652; active means well fitted curve in the direction sought with a large enough effect in the repeat runs; an effect the other way counts as inactive or inconclusive;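 further: compound exposure lasted 16 hr before ATP read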; further: potency means the concentration at half of the fitted maximal effect). The following applies: RORgamma reporter cell line viability counter screen; series mostly up to 92.2 µM. The method in brief:
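CHO RORE-LUC/TET-ROR line, 1,000 cells/well, 37 C 5% CO2 5 hr; cpd or DMSO + doxycycline induction, 16 hr. CellTiter-Glo, 30 min RT, luminescence = ATP content.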

Usually AC50 stands for the concentration at which the activity in the assay is half-maximal.

With `CS(=O)(=O)c1ccc(C(=O)C2C(=O)CCCC2=O)c([N+](=O)[O-])c1`, the Potency result in test [1] and in test [5] was “inactive” in each case. For the same compound, the values for the max response in test [2], in test [3] and in test [4] were -7.62%, -23.2% and -4.44%, respectively. For the same compound, the outcome in test [6] and in test [7] was inactive.

For the compound `OCc1c[nH]c2ccccc12`, the outcome in test [6] and in test [7] was inactive.

In the case of `O=[N+]([O-])c1cc([N+](=O)[O-])c2ccccc2c1`, the Potency in test [1] is 42.2 µM (active). Also, the Potency result in test [8] and in test [5] was “inactive” each time. The max response in test [2] is -11.7%; in test [3] it was -17.3%; in test [4], -3.94%. Besides, the result in test [6] and in test [7] was inactive.

As to `CC(C)(C)C(O)C(Oc1ccc(Cl)cc1)n1cncn1` (stereo not drawn), the Potency entry in test [1] and in test [5] was “inactive” in each case. The results for the max response in test [2], in test [3] and in test [4] were -9.81%, 12.8% and -2.21%, respectively. Besides, the outcome in test [6] and in test [7] was inactive.

Consider `C[N+](C)(C)CC(=O)O`, for which the max response in test [3] is -4.91%. Besides, the result in test [6] and in test [7] was inactive.

In the case of `OCCCBr`, the Potency entry in test [1], in test [8] and in test [5] was “inactive” in each case. In addition, the max response in test [2] was 4.92%; in test [3], 31%; in test [4] it was 2.95%. Also, the result in test [6] and in test [7] was inactive.

Turning to `O=C(O)CCCOc1ccc(Cl)cc1Cl`, the Potency entry in test [1] and in test [5] was “inactive” each time. For the same compound, the max response in test [2] was -1.4%; in test [3], 19%; in test [4], -3.48%. Also, the outcome in test [6] and in test [7] was inactive.

Regarding `CN1CCN(c2c(F)cc3c(=O)c(C(=O)O)cn4c3c2OCN4C)CC1`, in test [7], the outcome was inactive.

Consider `C[C@H](CN1CCCC1)C(=O)c1ccc(C(F)(F)F)cc1`, for which, in test [7], the compound was called inactive.

Take `O=C(O)c1ccccc1NCCc1ccccc1`: the result in test [7] was inactive.

Take `Fc1cc(Br)ccc1CBr`: in test [7], the outcome was inactive.

For `COc1c(N2CCNC(C)C2)c(F)cc2c(=O)c(C(=O)O)cn(C3CC3)c12` (stereo not drawn), the compound was called inactive in test [7].

Take `Cc1cc(-c2ccccc2)nnc1NCCN1CCOCC1`: the compound was classed as inactive in test [7].

As to `O=C(Oc1ccccc1)c1cccc(C(=O)Oc2ccccc2)c1`, in test [7], the compound was called inactive.

In the case of `Oc1c(I)cc(I)c2cccnc12`, the compound was classed as inactive in test [7].

For the compound `O=C(O)CNC(=O)CNC(=O)CNC(=O)CSC(=O)c1ccccc1`, the outcome in test [7] was inactive.

For `CCOC(=O)C(=O)CCCCCCl`, the compound was classed as inactive in test [7].

In the case of `CCCCCCCCCCC(CO)CCCCCCCC` (stereo not drawn), in test [7], the compound was called inactive.

For the compound `Cn1c(NCCN(CCO)CCCc2ccc([N+](=O)[O-])cc2)cc(=O)n(C)c1=O`, the compound was called inactive in test [7].

Take `Cc1c(C)c2c(c(C)c1OC(=O)c1cccnc1)CC[C@@](C)(CCC[C@H](C)CCC[C@H](C)CCCC(C)C)O2`: the compound was called inactive in test [7].

With `CC(=O)[O][Hg][c]1ccccc1`, in test [1], the Potency entry was “inactive”. Further, the Potency was 1.33 µM (active) in test [8]; 35.5 µM (active) and 14.1 µM (active) in test [2]; 1.12 µM (active) in test [3]; 7.08 µM (active) and 22.4 µM (active) in test [4]; 8.91 µM (active) and 10 µM (active) in test [5]. In test [6], the half-maximal activity concentration (AC50) is 4.47 µM (active).

Take `CC(C)NCC(O)c1ccc([N+](=O)[O-])cc1` (stereo not drawn): the max response in test [3] is -16.1%. For the same compound, the result in test [6] and in test [7] was inactive.

In the case of `O=C(Nc1ccc(Oc2ccc(Cl)cc2)c(Cl)c1)c1cc(I)cc(I)c1O`, in test [7], the outcome was inactive.

Take `O=C(O)Cc1ccccc1Oc1ccc(Cl)cc1Cl`: in test [7], the outcome was inactive.

Turning to `Nc1ccc(S(=O)(=O)Nc2ccccc2)cc1`, the outcome in test [7] was inactive.

As for `O=S(=O)(O)C(F)(F)C(F)(F)C(F)(F)C(F)(F)F`, the Potency result in test [1] and in test [5] was “inactive” in each case. The max response was -3.1% and 4.61% in test [2]; -9.45% in test [3]; -11.1% and -18% in test [4]. In test [6], the outcome was inactive.

For `CCCN(CCC)c1c([N+](=O)[O-])cc(S(N)(=O)=O)cc1[N+](=O)[O-]`, the Potency result in test [1] and in test [5] was “inactive” each time. Besides, the max response in test [4] was -4.88%. In test [6], the AC50 is 8.91 µM (active).

Regarding `COc1ccc2cc(CCC(C)=O)ccc2c1`, in test [7], the result was inactive.

Take `N[C@H]1C(O)O[C@H](CO)[C@@H](O)[C@@H]1O` (stereo partly drawn): the compound was called inactive in test [7].

`NCCCC(N)(C(=O)O)C(F)F` (stereo not drawn): in test [7], the outcome was inactive.

As to `CC(C[N+](C)(C)C)OC(N)=O` (stereo not drawn), the call in test [7] was inactive.

Take `Cc1cccc(C)c1NC(=O)c1ccc(N)cc1`: in test [7], the compound was called inactive.

Consider `C[C@@H](N)C(=O)O`, for which the result in test [7] was inactive.

Turning to `CCN(CC)CCc1nc(-c2ccccc2)no1`, in test [7], the outcome was inactive.

Turning to `CCOC(=O)c1c(C)n(C)c2ccc(O)cc12`, in test [7], the outcome was inactive.

For `O=[N+]([O-])c1ccc([As](=O)(O)O)cc1`, the Potency in test [3] is 10 µM (active). Further, the outcome in test [6] and in test [7] was inactive.

For the compound `Oc1ccc2c3c1O[C@H]1[C@@H](O)C=C[C@H]4[C@@H](C2)NCC[C@@]341`, in test [3], the max response is 4.91%. Moreover, the outcome in test [6] and in test [7] was inactive.

For the compound `Nc1cccc2c(N)cccc12`, the max response in test [2] is -13.9%. Also, the Potency in test [3] was 25.1 µM (active). In addition, the outcome in test [6] was inactive.

Take `CCCOC(=O)c1ccc(O)cc1`: in test [7], the call was inactive.

On to `CCCCOC(=O)c1ccccc1C(=O)OCc1ccccc1`, for which the Potency result in test [1], in test [8] and in test [5] was “inactive” each time. For the same compound, the max response is -1.29% and -2.62% in test [2]; 13.2% in test [3]; -13.6% and -13.5% in test [4]. In addition, the result in test [6] was inactive.
